Data published in PubChem BioAssay AID1159580 (chemical genetic matrix, 2015).
The campaign covered roughly 5,500 compounds. About 2,000 (36%) were called active. Roughly 18% stayed inconclusive and do not appear here. Rule as the data show it: active = normalized growth mostly below about 0.91 (no sharp cut-off); inconclusive = no clear call, values can overlap the other calls; inactive = mostly above about 0.92. This is one part of the list.

Assay: chemical genetic growth profiling, strain panel (AID 1159580);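 also: tested at 20 µM; growth read once vehicle control cultures reached saturation at 30 °C; 1 = growth at the plate median or of vehicle wells; lower values mean less growth of the strain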
Settings: S. cerevisiae deletion strains, growth OD
[1] = locus YDL101C, strain DUN1, stronger effect = lower value
[2] = locus YHR030C, strain SLT2, stronger effect = lower value
[3] = locus YAL013W, strain DEP1, stronger effect = lower value
[4] = locus YBR229C, strain ROT2, stronger effect = lower value
[5] = locus YDR150W, strain NUM1, stronger effect = lower value
[6] = locus YEL061C, strain CIN8, stronger effect = lower value
[7] = locus YGR078C, strain PAC10, stronger effect = lower value
[8] = locus YHR087W, strain rtc3, stronger effect = lower value
[9] = locus YJR043C, strain POL32, stronger effect = lower value
[10] = locus YJR075W, strain HOC1, stronger effect = lower value
[11] = locus YLR039C, strain RIC1, stronger effect = lower value
[12] = locus YLR058C, strain SHM2 (second series), stronger effect = lower value
[13] = locus YLR085C, strain ARP6, stronger effect = lower value
[14] = locus YLR262C, strain YPT6, stronger effect = lower value
[15] = locus YML094W, strain GIM5, stronger effect = lower value
[16] = locus YMR219W, strain ESC1, stronger effect = lower value
[17] = locus YMR263W, strain SAP30, stronger effect = lower value
[18] = locus YNL128W, strain TEP1, stronger effect = lower value
[19] = locus YNL153C, strain GIM3, stronger effect = lower value
[20] = locus YNL298W, strain CLA4 (second series), stronger effect = lower value
[21] = locus YNL322C, strain KRE1, stronger effect = lower value
[22] = locus YNR030W, strain Alg12, stronger effect = lower value
[23] = locus YPL055C, strain LGE1, stronger effect = lower value
[24] = locus YPL241C, strain CIN2, stronger effect = lower value
[25] = locus YPR135W, strain CTF4, stronger effect = lower value

Measured: normalized growth

Clc1ccc(SCc2ccsc2-c2ncns2)cc1
inactive: locus YAR019C, strain CDC15, stronger effect = lower value 0.98 | locus YBL105C, strain PKC1, stronger effect = lower value 0.968 | locus YBR135W, strain CKS1, stronger effect = lower value 0.967 | locus YBR136W, strain MEC1, stronger effect = lower value 0.968 | locus YBR160W, strain CDC28, stronger effect = lower value 0.975 | locus YDL017W, strain CDC7, stronger effect = lower value 0.97 | locus YDL028C, strain MPS1, stronger effect = lower value 0.971 | [1] 0.954 | locus YDL108W, strain KIN28, stronger effect = lower value 0.967 | locus YDL132W, strain cdc53, stronger effect = lower value 0.968 | locus YDL214C, strain PRR2, stronger effect = lower value 0.965 | locus YDR052C, strain DBF4, stronger effect = lower value 0.976 | locus YDR054C, strain cdc34, stronger effect = lower value 0.964 | locus YDR226W, strain ADK1, stronger effect = lower value 0.968 | locus YDR477W, strain SNF1, stronger effect = lower value 0.951 | locus YER123W, strain YCK3, stronger effect = lower value 0.897 | locus YER133W, strain GLC7, stronger effect = lower value 0.961 | locus YFL009W, strain cdc4, stronger effect = lower value 0.964 | locus YFL029C, strain CAK1, stronger effect = lower value 0.969 | locus YFR003C, strain YPI1, stronger effect = lower value 0.967 | locus YFR019W, strain FAB1, stronger effect = lower value 0.906 | locus YFR028C, strain CDC14, stronger effect = lower value 0.96 | locus YGR040W, strain KSS1, stronger effect = lower value 0.946 | locus YGR052W, strain FMP48, stronger effect = lower value 1.04 | locus YGR092W, strain DBF2, stronger effect = lower value 0.914 | [2] 0.933 | locus YHR079C, strain IRE1, stronger effect = lower value 0.958 | locus YHR082C, strain KSP1, stronger effect = lower value 1 | locus YHR205W, strain SCH9, stronger effect = lower value 0.923 | locus YIL147C, strain SLN1, stronger effect = lower value 0.973 | locus YJL095W, strain BCK1, stronger effect = lower value 0.972 | locus YJL128C, strain PBS2, stronger effect = lower value 0.961 | locus YJL157C, strain FAR1, stronger effect = lower value 0.963 | locus YJR016C, strain ILV3, stronger effect = lower value 0.977 | locus YJR066W, strain TOR1 (second series), stronger effect = lower value 0.933 | locus YJR066W, strain TOR1, stronger effect = lower value 0.955 | locus YKL048C, strain ELM1, stronger effect = lower value 0.971 | locus YKL067W, strain YNK1, stronger effect = lower value 0.972 | locus YKL101W, strain HSL1, stronger effect = lower value 0.976 | locus YKL193C, strain SDS22, stronger effect = lower value 0.969 | locus YKL203C, strain TOR2, stronger effect = lower value 0.992 | locus YLR113W, strain HOG1, stronger effect = lower value 0.923 | locus YLR133W, strain CKI1, stronger effect = lower value 0.973 | locus YLR403W, strain SFP1, stronger effect = lower value 0.927 | locus YML070W, strain DAK1, stronger effect = lower value 0.963 | locus YMR001C, strain CDC5, stronger effect = lower value 0.968 | locus YMR205C, strain PFK2 (second series), stronger effect = lower value 0.955 | locus YMR277W, strain FCP1, stronger effect = lower value 0.973 | locus YNL006W, strain LST8, stronger effect = lower value 0.969 | locus YNL020C, strain ARK1, stronger effect = lower value 0.975 | locus YNL161W, strain CBK1, stronger effect = lower value 0.972 | locus YNL183C, strain NPR1, stronger effect = lower value 0.947 | locus YNL207W, strain RIO2, stronger effect = lower value 0.981 | locus YNL222W, strain SSU72, stronger effect = lower value 0.977 | locus YNL307C, strain MCK1 (second series), stronger effect = lower value 0.948 | locus YOL078W, strain AVO1, stronger effect = lower value 0.975 | locus YOL136C, strain PFK27, stronger effect = lower value 0.966 | locus YOR061W, strain CKA2, stronger effect = lower value 0.947 | locus YOR119C, strain RIO1, stronger effect = lower value 0.958 | locus YOR231W, strain MKK1, stronger effect = lower value 0.964 | locus YOR329C, strain SCD5, stronger effect = lower value 0.975 | locus YPL031C, strain PHO85, stronger effect = lower value 0.947 | locus YPL153C, strain RAD53, stronger effect = lower value 0.958 | locus YPL204W, strain HRR25, stronger effect = lower value 0.934 | locus YPL209C, strain IPL1, stronger effect = lower value 0.972 | locus YPL256C, strain CLN2, stronger effect = lower value 0.916 | locus YPR025C, strain CCL1, stronger effect = lower value 0.968 | locus YPR106W, strain ISR1, stronger effect = lower value 0.977 | locus YPR111W, strain DBF20, stronger effect = lower value 0.971 | strain NNK1, stronger effect = lower value 0.974 | strain TSCII, stronger effect = lower value 0.968

Clc1ccc(Sc2ncnc3ccsc23)cc1
active: [3] 0.919 | [4] 0.893 | [6] 0.81 | [7] 0.885 | [2] 0.502 | [8] 0.809 | [9] 0.866 | [10] 0.768 | locus YKL190W, strain CNB1, stronger effect = lower value 0.863 | [12] 0.877 | [13] 0.352 | [15] 0.814 | [16] 0.885 | [19] 0.924 | [20] 0.777 | [21] 0.922 | [22] 0.705 | locus YOL006C, strain TOP1, stronger effect = lower value 0.516 | [23] 0.682 | [24] 0.66 | [25] 0.451
inactive: [1] 0.959 | [5] 0.911 | [11] 0.941 | [14] 1.1 | [17] 0.94 | [18] 0.934

O=c1[nH]cnc2ccsc12
inactive: [3] 1.01 | [4] 1.02 | locus YCL061C, strain MRC1, stronger effect = lower value 0.998 | [1] 1 | [5] 1.03 | [6] 1.02 | [7] 0.998 | [2] 1.05 | [8] 1 | [9] 0.996 | [10] 1.03 | [11] 0.985 | [12] 1.03 | [13] 1.04 | [14] 0.982 | [15] 1.03 | [16] 1.01 | [17] 1.04 | [18] 1.02 | [19] 1.02 | [20] 1.01 | [21] 0.993 | [22] 1.01 | [23] 1.09 | [24] 1.02 | [25] 1.34
